High-throughput results as filed in PubChem.
Only some compounds are listed: those with a hit (about 4% of all), similar ones and a draw of the others.
Mdm2 MdmX PPI: inhibitors of human Mdm2-MdmX association, primary screen, cell-based, luminescence, split luciferase, SaOS-2, uHTS; SaOS-2 split-luciferase Mdm2/MdmX complementation; Protein Mdm4 (Homo sapiens) + E3 ubiquitin-protein ligase Mdm2 (Homo sapiens), …; inhibition, % at 8 µM; hit rate 3% among 330,000;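 active means inhibition of at least 50% at 8 µM in the primary screen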
Target sequence (O15151 whole entry, looked up): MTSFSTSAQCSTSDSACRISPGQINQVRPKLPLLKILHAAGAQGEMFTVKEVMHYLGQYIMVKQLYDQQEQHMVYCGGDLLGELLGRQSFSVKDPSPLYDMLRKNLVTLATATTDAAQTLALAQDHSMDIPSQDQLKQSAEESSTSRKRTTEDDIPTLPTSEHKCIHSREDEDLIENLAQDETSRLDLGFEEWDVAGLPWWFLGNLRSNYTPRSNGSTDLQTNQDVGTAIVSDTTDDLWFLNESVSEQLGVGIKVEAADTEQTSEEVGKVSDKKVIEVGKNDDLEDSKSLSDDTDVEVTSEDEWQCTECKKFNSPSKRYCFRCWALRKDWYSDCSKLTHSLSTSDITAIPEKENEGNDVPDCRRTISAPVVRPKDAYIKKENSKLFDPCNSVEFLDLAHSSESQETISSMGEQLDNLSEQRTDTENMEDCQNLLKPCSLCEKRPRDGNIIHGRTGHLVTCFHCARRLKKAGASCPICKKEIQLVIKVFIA
Target sequence (Q00987 whole entry, looked up): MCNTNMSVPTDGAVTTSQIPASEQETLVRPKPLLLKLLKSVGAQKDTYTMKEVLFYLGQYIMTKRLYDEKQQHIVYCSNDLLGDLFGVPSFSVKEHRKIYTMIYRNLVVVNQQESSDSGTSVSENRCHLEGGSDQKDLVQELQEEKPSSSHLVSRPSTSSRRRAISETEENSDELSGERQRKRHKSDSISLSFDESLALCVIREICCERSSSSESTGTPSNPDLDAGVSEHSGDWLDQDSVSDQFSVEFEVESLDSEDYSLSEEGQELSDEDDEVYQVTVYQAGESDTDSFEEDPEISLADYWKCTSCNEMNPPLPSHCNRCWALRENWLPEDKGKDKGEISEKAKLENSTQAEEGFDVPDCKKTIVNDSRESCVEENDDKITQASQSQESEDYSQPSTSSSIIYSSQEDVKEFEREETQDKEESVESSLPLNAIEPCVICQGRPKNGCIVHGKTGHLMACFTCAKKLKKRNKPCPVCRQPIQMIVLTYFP
PAX8 inh HTS: inhibitors of PAX8-driven TPO luciferase reporter, primary screen, RMG-I cells, single concentration; inhibition, % at 12.6 µM; AID 652154, 2013; hit rate 1.2% among 360,000; SteadyGlo, 24 h;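 active means mean replicate inhibition at least 60% with every replicate also reaching 60%; inconclusive means only one of the two criteria is met; inactive means mean below 60% and not all replicates reaching 60%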;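 further: luciferase light reporting Pax8 driven TPO promoter activity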
Beta apoptosis: inhibitors of cytokine-induced beta cell apoptosis, primary screen, luminescence. protection from apoptosis, % (no concentration beside the values). INS-1E cytokine-induced death, ATP luminescence, 48 h; percent of positive-control rescue, neutral wells zero. hit rate 0.8% among 300,000;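 active means Every replicate reaches about 75%, or at least half do and their mean reaches it too, limit read from the data; inconclusive means At least half of replicates reach the limit but their mean does not; inactive means Under half of replicates reach the limit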;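 further: higher means more ATP so stronger rescue from cytokine killing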
Shn3 3UTR inh: reduction of Shn3 3'UTR firefly luciferase signal, primary screen, Schnurri-3 inhibitor project, cell-based, Clone20 osteoblasts, set 2. Clone20 osteoblast Shn3 3'UTR firefly luciferase, 24 h. inhibition, % at 12.5 µM. hit rate 0.52% among 360,000. AID 588674, 2011;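 active means mean inhibition of at least 75% with every replicate also reaching 75%; inconclusive means mean inhibition at least 75% but some replicate below; inactive means mean inhibition below 75%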
CSC inhib: cancer stem cell viability inhibitors, primary screen, luminescence; cancer stem cell-like cells viability; inhibition, % at 7.5 µM; hit rate 1.1% among 300,000; in the data active means inhibition above about 75%; inconclusive means no clear call, values can overlap the other calls; tested in HMLE shEcad cells
Gli-Sufu block: Gli-Sufu pathway antagonists, primary screen, luciferase luminescence, Sufu-KO-LIGHT cells, uHTS. Sufu-KO-LIGHT fibroblasts, Gli luciferase reporter luminescence. inhibition, % at 5 µM. hit rate 0.74% among 340,000. AID 588413, 2011;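 active means inhibition above about 55%, limit read from the data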
Mdm2 MdmX conf: Mdm2-MdmX complex disruptors, retested hits, confirmation, luminescence, single concentration | shares compounds with Mdm2 MdmX PPI | Mdm2-MdmX binding, luminescent assay | inhibition, % at 8 µM | hit rate 55% among 10,000 | AID 489028, 2010; in the data active means inhibition above about 40%
Full FLuc ctr: full-length luciferase signal inhibition, confirmation, counter-screen for Mdm2/MdmX interaction inhibitor project, cell-based, single concentration, SaOS-2; hit rate 77% among 6,200; inhibition, % at 8 µM; shares compounds with Mdm2 MdmX PPI; SaOS-2 full-length luciferase counterscreen, luminescence; AID 504607, 2011;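 active means mean inhibition at 8 µM reaching about 37%, which flags the compound as non-specific, limit read from the data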;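 further: p53-null SaOS-2 cells with luciferase driven by a doxycycline-inducible promoter; compound on cells about two nights before reading with doxycycline added after day one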
Of the large screens only hits and unclear results are named; the others gave an inactive call (follow-up assays come after a bar, where shown).

O=C1[C@@H](Oc2ccccc2)[C@@H](c2ccccc2)N1c1cccnc1	none (no result: Mdm2 MdmX PPI, Beta apoptosis, CSC inhib)
O=C(NC(NC(=S)Nc1ccccc1Cl)C(Cl)(Cl)Cl)c1cccc(Cl)c1 (stereo not given)	Mdm2 MdmX PPI 97, CSC inhib 111 (no result: PAX8 inh HTS) | Mdm2 MdmX conf 95 | Full FLuc ctr inactive
COc1cc(/C=C/C(=O)CC(=O)/C=C/c2ccc(O)c(OC)c2)ccc1O	Mdm2 MdmX PPI 54, CSC inhib 94 (no result: Beta apoptosis) | Mdm2 MdmX conf inactive
CCCCCCCCCCCCCCCC[N+](C)(C)CCN(Cc1ccc(OC)cc1)c1ncccn1	Mdm2 MdmX PPI 100, Beta apoptosis 100, CSC inhib 117, Gli-Sufu block 64 (no result: PAX8 inh HTS) | Mdm2 MdmX conf 96 | Full FLuc ctr inactive
O=C(NCc1ccccc1)C1=C[C@H](C2CCCCC2)C[C@H](OCc2ccc(CO)cc2)O1	Mdm2 MdmX PPI 51 | Mdm2 MdmX conf 63 | Full FLuc ctr 60
C[C@H](CO)N1C[C@H](C)[C@@H](CN(C)Cc2ccc(C(=O)Nc3ccccc3N)cc2)Oc2ccc(NC(=O)Cc3ccccc3)cc2CC1=O	none (no result: Mdm2 MdmX PPI, Beta apoptosis, Shn3 3UTR inh, CSC inhib, Gli-Sufu block)
O=C1c2ccc3c4c(ccc(c24)C(=O)N1c1cccc(O)c1)C(=O)N(c1cccc(O)c1)C3=O	Mdm2 MdmX PPI 65, Beta apoptosis 118 (no result: Shn3 3UTR inh) | Mdm2 MdmX conf 47 | Full FLuc ctr inactive
Clc1ccc2c(c1)CCc1cccnc1C2=C1CCNCC1	Mdm2 MdmX PPI 61 (no result: PAX8 inh HTS, Beta apoptosis, CSC inhib, Gli-Sufu block) | Mdm2 MdmX conf inactive
CN(C)c1ccc2c(c1)[C@@H]1C[C@@H](CC(=O)NCc3ccc(-c4ccccc4)cc3)O[C@H](CO)[C@@H]1O2	none (no result: Mdm2 MdmX PPI, Beta apoptosis, Shn3 3UTR inh, CSC inhib, Gli-Sufu block)
C=CCCC(=O)Nc1nc(C)c(-c2csc(Nc3ccccc3OC)n2)s1	Mdm2 MdmX PPI 60 | Mdm2 MdmX conf 56 | Full FLuc ctr 56
O=C(Cc1cccnc1)N[C@@H]1CC[C@@H](CCn2cc(-c3ccccc3F)nn2)O[C@@H]1CO	none (no result: Mdm2 MdmX PPI, Beta apoptosis, Shn3 3UTR inh, CSC inhib, Gli-Sufu block)
O=C(N/N=C/c1ccc(Sc2nc3ccccc3s2)c([N+](=O)[O-])c1)c1ccccn1	Mdm2 MdmX PPI 74 (no result: PAX8 inh HTS) | Mdm2 MdmX conf 52 | Full FLuc ctr 55
Oc1ccc(-c2cc(-c3ccc(O)cc3)nc(-c3ccccc3)n2)cc1	Mdm2 MdmX PPI 83, CSC inhib 105 | Mdm2 MdmX conf inactive
CC(C)N1C(=O)S/C(=C\c2ccc(-c3ccc(Cl)c(C(=O)O)c3)o2)C1=O	none (no result: Beta apoptosis)
COc1ccc(C(=O)O/N=C(\N)c2ccccc2)cc1OC	Mdm2 MdmX PPI 62 | Mdm2 MdmX conf inactive
COc1ccc(NC(=S)NC(NC(=O)c2cccc(Cl)c2)C(Cl)(Cl)Cl)c([N+](=O)[O-])c1 (stereo not given)	Mdm2 MdmX PPI 87 (no result: PAX8 inh HTS, Beta apoptosis, CSC inhib) | Mdm2 MdmX conf 72 | Full FLuc ctr 57
O=C(CN1c2ccccc2Sc2ccccc21)NNC(=O)Nc1cccc(Cl)c1	Mdm2 MdmX PPI 67.4, Beta apoptosis inconclusive, CSC inhib 82.4 | Mdm2 MdmX conf inactive | Full FLuc ctr 90.1
Cc1ccc(Cc2cnc(NC(=O)c3ccco3)s2)cc1	none (no result: PAX8 inh HTS)
C[C@@H]1CN([C@@H](C)CO)C(=O)c2cc(NC(=O)Cc3cn(C)c4ccccc34)ccc2O[C@H]1CN(C)C(=O)Nc1ccc(F)cc1	none (no result: Mdm2 MdmX PPI, Beta apoptosis, Shn3 3UTR inh, CSC inhib, Gli-Sufu block)
N#C[C@@H]1[C@H](c2ccc(-c3ccccc3F)cc2)[C@H](CO)N1C(=O)Cc1ccccc1	none (no result: Mdm2 MdmX PPI, Beta apoptosis, Shn3 3UTR inh, CSC inhib, Gli-Sufu block)
CN(C)CCCOc1ccc(C(C)(C)c2ccccc2)cc1	none (no result: PAX8 inh HTS, Beta apoptosis)
COc1cccc(-c2ccc3c(c2)[C@@H]2[C@@H](CCN2Cc2ccccc2OC)[C@@H](CO)N3)c1	none (no result: Mdm2 MdmX PPI, Beta apoptosis, Shn3 3UTR inh, CSC inhib, Gli-Sufu block)
COc1cccc(N2CCN(c3nc(C)c(C)c(=O)[nH]3)CC2)c1	none
CCOC(=O)CNC(=O)CSc1nc(-c2ccc(C)cc2)ns1	none
C[C@@H]1CN([C@H](C)CO)C(=O)c2cccc(N(C)C)c2O[C@@H]1CN(C)Cc1ccc(Oc2ccccc2)cc1	none (no result: Mdm2 MdmX PPI, Beta apoptosis, Shn3 3UTR inh, CSC inhib, Gli-Sufu block)
COc1cc2c(C(=O)N3CCN(C)CC3)c(C)n(-c3ccccc3)c2cc1Br	none
Clc1ccc2c(c1)C(C1=NCCN1)c1ccccc1CS2 (stereo not given)	Mdm2 MdmX PPI 51 | Mdm2 MdmX conf 53 | Full FLuc ctr 48
Cc1cccc2sc(NNC(=O)c3ccc(S(=O)(=O)N4CC(C)CC(C)C4)cc3)nc12 (stereo not given)	Mdm2 MdmX PPI 88, Beta apoptosis 110, Shn3 3UTR inh inconclusive, CSC inhib 118 (no result: PAX8 inh HTS) | Mdm2 MdmX conf 87 | Full FLuc ctr 55
CCN1C(=O)/C(=C\c2nc3ccccc3c(=O)n2-c2ccccc2)c2ccccc21	Mdm2 MdmX PPI 51 (no result: Beta apoptosis, CSC inhib) | Mdm2 MdmX conf inactive
O=C(C1CC1)N1CC(=O)N2[C@H](C1)[C@@H](c1ccc(C#CCc3ccccc3)cc1)[C@@H]2CO	none (no result: Mdm2 MdmX PPI, Beta apoptosis, Shn3 3UTR inh, CSC inhib, Gli-Sufu block)
CC[C@]12c3[nH]c4ccc(Cl)cc4c3CCN1C(=O)[C@@H](CC(=O)NCC13CC4CC(CC(C4)C1)C3)C[C@@H]2C(=O)N1CCN(C(=O)C2CC2)CC1	Mdm2 MdmX PPI 62 (no result: Beta apoptosis, CSC inhib) | Mdm2 MdmX conf 52 | Full FLuc ctr 53
Cc1noc(C)c1S(=O)(=O)Nc1ccc2c(c1)C(=O)N([C@H](C)CO)C[C@H](C)[C@H](CN(C)S(=O)(=O)c1cccs1)OCCCC[C@@H](C)O2	none (no result: Mdm2 MdmX PPI, Beta apoptosis, Shn3 3UTR inh, CSC inhib, Gli-Sufu block)
CNC[C@H](Cc1ccccc1)NC[C@@H](Cc1cccc2ccccc12)NCCc1ccc(C)cc1	Mdm2 MdmX PPI 100, Beta apoptosis 107, CSC inhib 108 | Mdm2 MdmX conf 86 | Full FLuc ctr 51
O=C(C[C@H]1CC[C@H]2[C@@H](COC[C@@H](O)CN2S(=O)(=O)c2ccccc2)O1)N[C@H]1CCN(Cc2ccccc2)C1	none (no result: Mdm2 MdmX PPI, Beta apoptosis, Shn3 3UTR inh, CSC inhib, Gli-Sufu block)
Cn1nc(-c2ccc(N3CCCCC3)c(NC(=O)c3ccco3)c2)c2ccccc2c1=O	Mdm2 MdmX PPI 88 (no result: PAX8 inh HTS) | Mdm2 MdmX conf 44 | Full FLuc ctr 41
COc1cc(/C=C/C(=O)O)ccc1O	none (no result: PAX8 inh HTS, Beta apoptosis)
O=C(N[C@@H]1CC[C@H](CCNS(=O)(=O)c2cccc(Cl)c2)O[C@@H]1CO)c1ccc(F)cc1	none (no result: Mdm2 MdmX PPI, Beta apoptosis, Shn3 3UTR inh, CSC inhib, Gli-Sufu block)
O=C(NCC1CCCO1)c1cc2c([nH]c3ccccc32)c(-c2cccc(Cl)c2)n1 (stereo not given)	Mdm2 MdmX PPI 87 (no result: PAX8 inh HTS) | Mdm2 MdmX conf 46 | Full FLuc ctr 60
COc1ccc(-c2cn[nH]c2-c2ccc(OCc3ccc([N+](=O)[O-])cc3)cc2O)cc1	Mdm2 MdmX PPI 86.0 | Mdm2 MdmX conf 77.2 | Full FLuc ctr inactive
CC(C)CNC(=O)COC(=O)c1c2c(nc3ccccc13)/C(=C\c1cccs1)CC2	none (no result: Mdm2 MdmX PPI, Beta apoptosis, CSC inhib)
CC(C)n1cc(/C=C/c2cc[n+](C)cc2)c2ccccc21	Mdm2 MdmX PPI 63, PAX8 inh HTS 83, Gli-Sufu block 71 (no result: Beta apoptosis, CSC inhib) | Mdm2 MdmX conf inactive
O=C(COc1ccc(Oc2ccccc2)cc1)NCc1cn2ccccc2n1	Mdm2 MdmX PPI 56 | Mdm2 MdmX conf 57 | Full FLuc ctr 73
COc1cc2c(cc1NC(=O)COc1ccc3ccccc3c1)oc1ccccc12	Mdm2 MdmX PPI 62 | Mdm2 MdmX conf inactive
